For this experiment, the system named is VDR:RXRa (NR concentration 270 nM, RXRa partner concentration 90 nM). The experiment in a line: PBM binding z-score (relative to random genomic background probes); higher = stronger binding; sequences stand for … in GC…GCGATTGACAGCGTAGAATGAAGG
On the procedure:
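Protein-binding microarray (Agilent 4x180K custom design, double-stranded 60-nt probes: 5' GC cap, 34-nt variable region, 24-nt constant primer region; full probe sequence given). Purified or IVT nuclear receptor:RXRα heterodimers (3:1 NR:RXRα, mostly 270:90 nM) or homodimers were incubated for 1 h in PBS with 2% milk and no ligand, then detected with Alexa488 antibodies. Fluorescence from o1-orientation probes (~5 replicates averaged) was converted to z-scores against 500 random hg19 background probes. Variable regions are seed direct-repeat (DR0–DR5) sites, all their single-nucleotide variants and half-site ablations.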
In the case of GCTTACGGGCCAAAGGTTATAGCATGAATAGAAT, the PBM binding z-score was 0.816. Sequence CTCGAAAGGTCGTGCTCAGGGGAGTATACCAAAC showed a PBM binding z-score of 3.14. Regarding CGTCCAAGGTCTAAGGTCAGTGAAGAGATGACGG, the PBM binding z-score was 1.73.

ACTAGCAGGCCAAGTTTGGGACACTCAAACAAAG yielded a PBM binding z-score of -0.55. With AGTCAAAGTTCACTGGGTAACGTAAGATTCAGCT the figure was 4.34. Turning to TTACCAAGGTGAGCTGAAGTCGTTGATCCAACTC, the PBM binding z-score was -0.383. With GCAGACAGGTGAATCGCAGGTAACTCAGGGTGGC the figure was -0.428; with TCGAGTACGTTACCAATGGGGCATTCAGCTTTCT, 0.458; with ATCGAAAGGTCGAGGTAAGTATAGAGAAAGGGAA, 2.36.

Sequence AGTCAAAGTTCACTAGGTAAGGTAAGATTCAGCT registered a PBM binding z-score of 3.96. Sequence TTACCAAGGTGAAAGGTCGTTTATGCACGCCTTG had a PBM binding z-score of 3.32. Turning to CAAACTAGGTCAAGGGCAAAGTCGGTTTGTGCCA, the PBM binding z-score was determined as 2.54. With TCTAGCAGGCCAGAGGGTCACTCCAGAGGTACGG the figure was 0.993.

Regarding CCTACTGGGCCATTCAGAGGTCAGTGATCATATG, the PBM binding z-score came out at 1.59. With ATATCTAGGTAAAGATAGTTCAGTGAATGCAAAT the figure was 0.986; with ACTTACGGGTCAACGAGGTTATAGCCCGCGTATA, 7.59; with CGAACTAGGTCTTCCAGGACAGTGAATACATTGA, -0.0143. On to TCGAGTACGTTAGTCGGGGCATTCAGCCAACATA, for which the PBM binding z-score was 0.707. With ATCGAAAGGTCGAAGGTGAGTAAACCCACCCGAA the figure was 2.84; with CCTTACGGGTCACGAGGTTATATCACGACGAGCG, 5.38. With TGTACAGGGTCAAAGGCCAGAGTACGAATGTCGA the figure was 4.59; with AGTCAAAGTTCAGGACGGGGTAACGTAAAGCACG, 3.34. With CCGACTAGGTTATGGGGCATTCAGGCAACGGTGA the figure was -0.337; with CACACTAGGTCACCGGAAGGTCAAAGTCCGCATG, 5.97.

ACTATTAGTTCACTTAGGGCAACCGATACGACGC gave a PBM binding z-score of 2.52. With CCGACTGGGGCAAGGTTACAATAACGCACAGCCA the figure was 0.055. With TCTTGTAGATCAGCAGGTTAACAAAGCTGGCCAA the figure was 0.696; with ATATGTGGGTTAGCTGGGGTCATTCAGACTAGGC, 5.99; with AGTCAAAGTTAATCTAGGTAACGTAAGATATGCT, -0.0868. With ATATGTTGGTTAGCTGGGGTCATTCAGACTAGGC the figure was 5.16. In turn, AGAATGAGGTTACCAAAGATCAGGCAAACGCTTG displayed a PBM binding z-score of 1.36. With ACAGACAGGCGAGTGAAGGTAACTCAGCTGGACG the figure was -0.451; with TCGAGTAGGTTACCAATGGGGCTTTCAGCTTTCT, -0.42; with AGAATGAGGTTAAGATCAGGGATACAGAATACAT, 1.47.

The sequence GCTGCAAGGTCAGGTTGGTCAGCTAACGGGTACG yielded a PBM binding z-score of 2.81.

Take AATACAGGGTCACTAGGCCAGAGTTGGTACGAAT: the PBM binding z-score worked out at 4.26. With TCGAGTAGGTTAGTCGGGGCACTCAGCCAACATA the figure was 1.2.

CCTAGCAGGCCAATCTGGGTAACTCAAGGCTTGA yielded a PBM binding z-score of -0.773. With GGAACGAGGGCATTCGAGTTGCTAGCATGGCGAT the figure was 2.71; with TCATCTAGGTAAATGCTAGGTGAAAGTCCGATCT, 0.555.

The values are drawn from the supplement of paper PMC6555819.
